This is a sample that favours compounds with a hit; in the whole collection about 2.4% have one here.
Pol beta inh – blocks human DNA polymerase beta activity. actives 1.3% (n = 340,000). AID 485314. Pol beta primer extension/strand displacement, fluorescence kinetic. Potency, µM (highest dose often 114 µM), for the others: at the highest dose activity change, negative = inhibition, usual class: inhibitors; also: % is scaled to controls: 0 for no effect and ±100 for the full control effect
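Pol beta (10 nM) was preincubated with compound for 15 min at room temperature. The reaction was then started with 50 nM substrate and read immediately and after a further 10 min at room temperature.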
FEN1 inhibitor – blocks human flap endonuclease 1; P39748; Recombinant FEN1 flap cleavage, fluorescence, 15 min; Potency, µM (titrated, usually from 114 µM), inactives show at the highest dose activity change, negative = inhibition, hits mostly inhibitors; actives 0.35% (n = 390,000); AID 588795; also: % is scaled to controls: 0 for no effect and ±100 for the full control effect; nearly all actives have a fitted effect of over 65% in size
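Potency values derive from four-parameter Hill fits of normalized qHTS data. The reaction used 10 nM FEN1 preincubated 15 min at room temperature with compound, then 50 nM DNA substrate, read at 0 and 15 min.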
Pol eta inh – blocks human DNA polymerase eta activity; actives 1.2% (n = 390,000); Q9Y253; Potency, µM (series often up to 114 µM), for inactives: at the top dose activity change, negative = inhibition, most hits filed as inhibitors; recombinant Pol eta, fluorescent DNA replication assay; also: % is scaled to controls: 0 for no effect and ±100 for the full control effect
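Pol eta at 10 nM preincubated with compounds 15 min at room temperature; reaction started with fluorescent substrate (50 nM final) and read kinetically at 0 and 10 min.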
Pol kappa inh – DNA polymerase kappa (human) inhibition; actives 0.53% (n = 400,000); purified Pol kappa, fluorescent DNA synthesis assay, 10 min; Q9UBT6; Potency, µM (series often up to 107 µM), inactives show top-dose activity, negative = inhibition, actives largely listed as inhibitors; also: % is scaled to controls: 0 for no effect and ±100 for the full control effect
Target sequence (Q9UBT6 whole entry, looked up): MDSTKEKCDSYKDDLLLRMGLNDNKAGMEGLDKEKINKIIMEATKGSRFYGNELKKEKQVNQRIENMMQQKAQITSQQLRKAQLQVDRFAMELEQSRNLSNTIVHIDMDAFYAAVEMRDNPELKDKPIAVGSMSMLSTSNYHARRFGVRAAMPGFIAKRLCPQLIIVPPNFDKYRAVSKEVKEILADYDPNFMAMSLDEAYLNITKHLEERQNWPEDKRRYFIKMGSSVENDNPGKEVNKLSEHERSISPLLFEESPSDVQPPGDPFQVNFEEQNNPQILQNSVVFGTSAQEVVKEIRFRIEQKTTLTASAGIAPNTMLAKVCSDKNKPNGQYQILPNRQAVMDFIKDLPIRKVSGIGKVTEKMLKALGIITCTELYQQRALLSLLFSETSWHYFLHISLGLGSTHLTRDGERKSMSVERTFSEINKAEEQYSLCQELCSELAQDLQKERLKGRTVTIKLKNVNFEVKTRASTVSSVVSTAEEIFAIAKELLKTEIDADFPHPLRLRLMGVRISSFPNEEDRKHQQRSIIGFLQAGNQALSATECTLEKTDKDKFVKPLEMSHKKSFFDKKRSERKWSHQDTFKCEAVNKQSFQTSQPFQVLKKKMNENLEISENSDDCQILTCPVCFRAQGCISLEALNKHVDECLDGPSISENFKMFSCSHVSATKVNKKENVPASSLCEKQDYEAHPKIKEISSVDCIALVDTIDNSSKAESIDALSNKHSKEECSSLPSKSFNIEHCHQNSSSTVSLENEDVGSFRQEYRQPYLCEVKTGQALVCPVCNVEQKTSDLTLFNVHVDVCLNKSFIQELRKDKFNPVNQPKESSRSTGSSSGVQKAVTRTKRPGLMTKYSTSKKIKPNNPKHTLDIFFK
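First, compounds were pin-transferred onto 10 nM Pol kappa. After 15 min at room temperature, substrate was added to 50 nM final. Fluorescence was then measured kinetically at 0 and 10 min.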
Pol iota inh – DNA polymerase iota (human) inhibition; Potency, µM (series often up to 115 µM), without a hit: at the highest dose activity, negative = inhibition, most hits filed as inhibitors; actives 1% (n = 390,000); Q9UNA4; Pol iota fluorescent replication assay, 10 min; AID 588590
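Fluorescent replication assay read twice, at 0 min and 10 min after adding 50 nM (final) substrate. Enzyme (10 nM) and compounds were first incubated 15 min at room temperature; enzyme-free buffer wells were negative controls.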
WRN inhibitor – blocks human WRN helicase; Q14191; WRN helicase unwinding, fluorescent forked duplex, kinetic; Potency, µM (top dose mostly 114 µM), inactives show at the top dose activity change, negative = inhibition, hits mostly inhibitors; actives 0.46% (n = 360,000); AID 651768; also: % is scaled to controls: 0 for no effect and ±100 for the full control effect; nearly all actives have a fitted effect of over 55% in size
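Fluorescence dequenching readout, ex 525 nm/em 598 nm, kinetic mode: forked duplex DNA (100 nM final) with adjacent fluorophore and quencher unwound by WRN (20 nM final) with 2 mM ATP. Compound preincubation 15 min, room temperature.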
An asterisk follows results filed as active; ! = not active in a repeat; [ ] = remark or other dose. Calls follow the shape of the dose curve; as a rule, active = well fitted curve in the direction sought with a large enough effect; inconclusive = small, poorly fitted or top-dose-only effect, or another doubt; inactive = no such curve, though single readings can be large; an effect the other way counts as inactive or inconclusive. Potency is read from the fitted curve at half-maximal effect.

`CSCCC(NC(=O)c1cccc(C)c1)C(=O)OCN1C(=O)c2ccccc2C1=O` (centres undefined) gave FEN1 inhibitor 11%, Pol eta inh 2%, Pol kappa inh 0%, Pol iota inh 25% and WRN inhibitor -1%.
CC1=C(c2ccc(C(C)C)cc2)S(=O)(=O)N=C1N1CCN(C(=O)c2ccco2)CC1 was read as Pol beta inh -16%, FEN1 inhibitor -3%, Pol eta inh -19%, Pol kappa inh inconclusive, Pol iota inh 50µM* and WRN inhibitor -10%.
Screening Cc1ccc(-n2nc3cc(C)c(N)cc3n2)cc1 returned Pol beta inh 46%, FEN1 inhibitor -13%, Pol eta inh -7%, Pol kappa inh -9%, Pol iota inh 1% and WRN inhibitor -6%.
Screening O=c1cc(-c2ccccc2)[nH]c2ccc(F)cc12 returned Pol beta inh 3%, FEN1 inhibitor -6%, Pol eta inh -11%, Pol kappa inh -2%, Pol iota inh inconclusive and WRN inhibitor -4%.
`O=C(Nc1nnc(S(=O)(=O)N2CCCc3ccccc32)s1)c1ccccc1` gave Pol beta inh inconclusive, FEN1 inhibitor 2%, Pol eta inh inconclusive, Pol kappa inh -9% and Pol iota inh 23%.
For O=C(NCc1ccccc1)C(=O)NCC(c1ccc2c(c1)OCO2)N1CCOCC1 (centres undefined) the results were Pol beta inh 23%, FEN1 inhibitor -10%, Pol eta inh -3%, Pol kappa inh -2%[60.1 µM] and Pol iota inh 2%.
CCOC(=O)C1=C(COC(=O)COc2ccccc2OCC)NC(=O)NC1C (centres undefined) was read as FEN1 inhibitor 5%, Pol eta inh -5%, Pol kappa inh 2%, Pol iota inh 3% and WRN inhibitor -16%.
Screening COc1cc(/C=C2\SC(=O)N(Cc3ccc(Cl)cc3)C2=O)cc([N+](=O)[O-])c1O returned Pol beta inh 8%, FEN1 inhibitor inconclusive, Pol eta inh 79µM*, Pol kappa inh -18%, Pol iota inh inconclusive and WRN inhibitor -6%[11.6 µM].
CC(C)C(NC(=O)c1ccccc1F)C(=O)NCC(c1ccco1)N1CCCCC1 (centres undefined) was read as FEN1 inhibitor -3%, Pol eta inh -16%, Pol kappa inh -5%, Pol iota inh 39% and WRN inhibitor -18%.
Screening N[C@H](C(=O)N[C@@H]1C(=O)N2C(C(=O)O)=C(Cl)CS[C@@H]12)c1ccccc1 returned Pol kappa inh -8%[12 µM].
O=C(C1CCCCC1)N1CCCc2ccccc21 was read as Pol beta inh 89µM*, FEN1 inhibitor 6%, Pol eta inh -19%, Pol kappa inh -4%, Pol iota inh 14% and WRN inhibitor 3%.
For Cc1ccc(NC(=O)CCc2c(C)nn(-c3ccc(N4CCOCC4)nn3)c2C)cc1C the results were Pol beta inh 0%, FEN1 inhibitor -3%, Pol eta inh -12%, Pol kappa inh 8%, Pol iota inh 33% and WRN inhibitor 1%.
Screening C#CCOCCOCCOCCNc1nc(N2CCN(C(=O)C(Cc3cc4ccccc4[nH]3)n3cc(C(N)C(C)CC)nn3)CC2)nc(N2CCN(C(=O)C(Cc3cc4ccccc4[nH]3)n3cc(C(N)C(C)CC)nn3)CC2)n1 (centres undefined) returned Pol beta inh 20µM*, FEN1 inhibitor inconclusive, Pol eta inh -2%, Pol kappa inh 1%, Pol iota inh inconclusive and WRN inhibitor -30%.
Screening CCOC(=O)c1ccc2c(c1)[C@@H]1C=CC[C@@H]1[C@H](c1cccc(OC)c1OC)N2 returned Pol beta inh -12%, FEN1 inhibitor -20%, Pol eta inh -7%, Pol kappa inh -32% and Pol iota inh inconclusive.
`O=C(COC(=O)c1cccc(S(=O)(=O)N2CCc3ccccc3C2)c1)NCc1ccco1` gave Pol beta inh 18µM*, FEN1 inhibitor -7%, Pol eta inh -10%, Pol kappa inh -23%, Pol iota inh -15% and WRN inhibitor -7%.
Brc1cccc(C2Nc3cccc4cccc(c34)N2)c1 was read as Pol beta inh inconclusive, FEN1 inhibitor -6%, Pol eta inh -7%, Pol kappa inh -14%, Pol iota inh 11% and WRN inhibitor -13%.
For CCc1cccc(C)c1NC(=O)CCCN1C(=O)C(c2ccccc2)Oc2cccnc21 (centres undefined) the results were Pol beta inh -8%, FEN1 inhibitor -7%, Pol eta inh -13%, Pol kappa inh -9% and Pol iota inh 22%.
`C/C=C/c1ccc(OCc2cc(=O)n3cc(C)ccc3n2)c(OC)c1` gave Pol beta inh 35µM*, FEN1 inhibitor 6%, Pol eta inh -6%, Pol kappa inh -1%, Pol iota inh inconclusive and WRN inhibitor -17%.
C=C(C)C1CCC2(C(=O)O)CCC3(C)C(CCC4C5(C)C(C=O)C(O)C(C)(C)C5CCC43C)C12 (centres undefined) was read as Pol beta inh 0%, FEN1 inhibitor -5%, Pol eta inh 79µM*, Pol kappa inh -15%, Pol iota inh -25% and WRN inhibitor -4%[11.6 µM].
Oc1ccc(-c2nc3ccccc3s2)c(O)c1 was read as Pol beta inh -23%, FEN1 inhibitor 0%, Pol eta inh -19%, Pol kappa inh -7%, Pol iota inh -28% and WRN inhibitor 9%.
For O=C(O)c1ccc(CN2C(=O)CSC2=S)cc1 the results were Pol beta inh inconclusive, FEN1 inhibitor inconclusive, Pol eta inh -3%, Pol kappa inh 50µM*, Pol iota inh inconclusive and WRN inhibitor -16%[57.1 µM].
CC1C(=O)N(Cc2cn(Cc3ccco3)nn2)CCS(=O)(=O)N1Cc1ccc(-c2cccnc2)cc1 (centres undefined) was read as WRN inhibitor 50µM*.
Cc1cc(N2C(=O)C3C4C=CC(C4)C3C2=O)ccc1NC(=O)c1cccs1 (centres undefined) was read as Pol beta inh 32µM*, FEN1 inhibitor 0%, Pol eta inh inconclusive, Pol kappa inh -30%, Pol iota inh inconclusive and WRN inhibitor -19%.
`NS(=O)(=O)c1ccc(NC(=O)CSc2ccccc2)cc1` gave Pol beta inh -2%, FEN1 inhibitor -3%, Pol eta inh -19%, Pol kappa inh -4%, Pol iota inh 58% and WRN inhibitor 0%.
For O=C(c1ccc(COc2c(F)c(F)c(F)c(F)c2F)o1)N1CCN(Cc2ccc3c(c2)OCO3)CC1 the results were Pol beta inh 45µM*, FEN1 inhibitor -20%, Pol eta inh inconclusive, Pol kappa inh inconclusive, Pol iota inh inconclusive and WRN inhibitor -23%.

High-throughput results from PubChem.
